# ChEMBL document CHEMBL3988442, “University of Dundee, Small-Polar-MMV Screening Library” (2021)
# Among all 48,000 compounds or so, about 13,000 (27%) showed an effect of 50% or more. Some of the results follow.
# Tested on: Wolbachia pipientis
# Test: Anti-Wolbachia Cell-Based Screen
# Format: functional
# Set-up: scale not given: in the data most compounds retested in dose-response had high values
# Conditions: 5 µM
row,Structure (SMILES),Percent Effect [%]
1,O=C(O)CC(O)(CC(=O)O)C(=O)O.c1cncc(-c2nccc(CN3CCCC3)n2)c1,-12.77
2,CCn1cc(C#N)c(=O)c2cc(Br)ccc21,-20.97
3,CC(C)Cn1cnc2ccc(NC(=O)CCCn3cccn3)cc2c1=O,102.5
4,Cc1ncsc1C(=O)OCCN1CCCc2ccccc21,101.6
5,Cc1nonc1CN(C)Cc1c[nH]nc1-c1ccc(F)cc1F,1.804
6,Cn1cc(CNCCNC(=O)Cc2ccccc2)c(-c2cccnc2)n1,13.61
7,O=C(CCNC(=O)c1ccoc1)Nc1cc(F)ccc1F,-1.29
8,Cc1ncc2c(n1)CN(Cc1nc(-c3ccsc3)oc1C)CC2,102.9
9,Cc1sc2nc(C(F)(F)F)nc(N3CCN(S(C)(=O)=O)CC3)c2c1C,0.8403
10,COC(=O)[C@@H]1CN(C(=O)Nc2ccccc2)CCN1C(C)=O,-6.785
11,CC(C)(C)C(=O)c1ccsc1NC(=O)CCNC(=O)c1ccco1,-2.755
12,O=C(NC1CC1)C1CNCCN1C(=O)COc1ccc2c(c1)OCO2 (configuration not stated),8.797
13,Cc1ccoc1C(=O)NCC(c1ccccc1Cl)N1CCOCC1 (configuration not stated),-4.275
14,O=C(NC1CC1)[C@H]1CN(Cc2ccc3c(c2)OCO3)C[C@H]2OCC[C@@H]12.O=C(O)C(F)(F)F,-14.17
15,CCc1nc(CN2CCCN(C(=O)C(C)COC)CC2)cs1 (configuration not stated),7.127
16,CN(C)C(CNC(=O)N(Cc1ccco1)C1CC1)c1cccs1 (configuration not stated),11.82
17,COc1ccc2[nH]cc(C3CCN(CCC(N)=O)CC3)c2c1,-13.9
18,Cc1ccc(C(CNCc2nccn2C)N2CCOCC2)s1 (configuration not stated),-4.854
19,COc1ccc2c(c1)C(NCCc1c(C)noc1C)CCCO2 (configuration not stated),-2.374
20,CCCS(=O)(=O)N1CCC(NCc2c(C)nn(C)c2OC)CC1,-2.561
21,CCc1csc(C2CCCN(C(=O)c3ccc(=O)n(C)n3)C2)n1 (configuration not stated),-0.1419
22,COc1cccc(S(=O)(=O)N2C[C@@H](O)[C@H](N(C)C)C2)c1,179.9
23,O=S(=O)(NCc1ccccc1Cn1cncn1)N1CCCCC1,112.9

row,Structure (SMILES),Percent Effect [%]
1,CCCC(C)(C)NC(=O)c1ccc(CC2CC(=O)NC2=O)cc1 (configuration not stated),-6.168
2,CN(C)[C@H]1CCCCN(C(=O)CCc2csc(N)n2)C1,-1.322
3,CC(Oc1ccccc1C(F)(F)F)C(=O)NCCCC(N)=O (configuration not stated),-9.185
4,COc1ccc2c(c1)CN(Cc1nc3ccsc3c(=O)[nH]1)CC2,-2.354
5,Cc1noc(C)c1CN1CCn2cc(CNc3ccccn3)nc2C1.O=C(O)C(F)(F)F.O=C(O)C(F)(F)F,109
6,COc1ccc(CN2CCCC3(CC2)CNC(=O)O3)cc1OC (configuration not stated),1.159
7,O=C(NCC1CCOC1)c1csc(-c2ccc(Cl)cc2)n1 (configuration not stated),107.7
8,COCCN(C)C(=O)c1cc2c(s1)CCN2C(=O)C1CC1,113.8
9,COCCn1cc(C(=O)N2CCCC2c2ccncc2)c2ccccc21 (configuration not stated),12.21
10,CCS(=O)(=O)N1CCCC2(CCCC(=O)N2C)C1 (configuration not stated),-13.94
11,C/C=C(\C)CN1C[C@H](NC(=O)CCOC)[C@@H](c2ccc(C)o2)C1,82.28
12,Cc1cc(CNC(=O)NCc2ccccc2N2CCOCC2)no1,-16.89
13,CCOCC(=O)NCC(Cc1cccc(F)c1)n1cccc1 (configuration not stated),6.887
14,Cc1ncccc1NC(=O)[C@H]1C[C@@H]2CCN(Cc3ccsc3)C[C@H]2O1.O=C(O)C(F)(F)F.O=C(O)C(F)(F)F,-7.023
15,CC(C)(C)CN[C@@H]1CO[C@H](CNC(=O)Nc2ccccc2)[C@H]1O,-16.93
16,COC(=O)CSc1nnc(CCNC(=O)OC(C)(C)C)o1,120.8
17,Cc1ccc(C(=O)CN2C(=O)c3ccccc3CS2(=O)=O)c(C)c1,-19.51
18,O=C(N[C@@H]1CN(C2CCCC2)C[C@@H]2CCCO[C@@H]21)c1cnccn1.O=C(O)C(F)(F)F,-9.219
19,Cc1cnc(N2CCc3c(CNc4ccnc(C)n4)cncc3C2)nc1.Cl,94.65
20,Cc1cc(C)n(C2CCCN(C(=O)CCNc3ncccn3)C2)n1 (configuration not stated),114.6
21,NC(=O)CN1CCC(C(=O)NCc2nc(-c3ccc(F)cc3)cs2)CC1,0.3881
22,CC(=O)NC1CCN(c2nc(N)nc3c2CCCC3)C1 (configuration not stated),13.41
23,O=C(NCCc1cccs1)N1CCCC2(CCC(=O)N(C3CC3)C2)C1 (configuration not stated),-0.08952

row,Structure (SMILES),Percent Effect [%]
1,Cc1nc(C)n(C2CCCN(C(=O)CCOCC(C)C)C2)n1 (configuration not stated),96.93
2,Cc1ccc(OCC(O)CNC(=O)C2(c3ccc(F)cc3)CC2)cc1 (configuration not stated),-8.798
3,Cc1ccc2c(c1)CN(C(=O)c1cccs1)C(CN(C)C)CO2 (configuration not stated),64.15
4,CN1CCN(S(C)(=O)=O)c2cc(F)ccc21,-2.725
5,CCS(=O)(=O)N1CCC2(CCCC(=O)N2C)CC1,1.174
6,CCOCC(=O)N1CCC2(CC1)COCCN2CCOC.O=C(O)C(F)(F)F,1.249
7,CCc1c(C)nn2c(O)cc(C3CCN(C(=O)C4CC4)C3)nc12 (configuration not stated),96.58
8,NC(=O)CCC(=O)N1CCc2[nH]nc(-c3ccc4c(c3)OCO4)c2C1,-2.811
9,CCN(CC)c1ccc(C(=O)N2C[C@@H]3CC[C@H](C2)N(CCOC)C3)cc1,14.63
10,O=c1[nH][nH]cc1-c1ccnc(NCCCN2CCOCC2)n1,116.9
11,O=C(O)c1csc(S(=O)(=O)N2CCCc3cccc(OC(F)F)c32)c1,-29.54
12,CC(C)CCN1CC2(CCCN(C(=O)NCc3cccs3)C2)CCC1=O (configuration not stated),1.307
13,CN(C)c1ncc(CNS(=O)(=O)c2cc(F)ccc2Cl)n1C,-4.152
14,CCN1C(=O)CC[C@]12CC[C@@H](NC(=O)c1cc(C)on1)CC2,-41.62
15,O=C(N1CCOCC1)N1CCc2[nH]nc(COc3cccc(Cl)c3)c2C1,2.718
16,Cc1cc(N(C)CC2COc3ccccc3O2)nc(N)n1 (configuration not stated),-8.93
17,CCc1cc(N2CCCC(c3noc(CC)n3)C2)ncn1 (configuration not stated),-9.129
18,Cc1occc(=O)c1OCc1noc(C(=O)NCC(C)C)n1,118
19,O=C(OCc1cccs1)c1cccc(C(=O)N2CCCC2)n1,-3.794
20,Cc1ccccc1-c1cc(NC(=O)NC2CCC(O)CC2)n(CCO)n1 (configuration not stated),-35.4
21,Cc1nc(Nc2ccc(Cl)cn2)sc1C(=O)NCCCN1CCCCC1,-4.658
